Experimental data reported in PubChem BioAssay (NCI).
This is part of a sample that, as a whole, favours compounds with a hit. Of some 83,000 tested, about 20% had one in any assay.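 Single-dose data. Exposure time 48 hours. Values below 10 considered active.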 Active and inactive are the calls of the source.

Tests used:
Assay in all cases: NCI-60 one-dose screen, 48 h (100 = growth as untreated, 0 = no growth, -100 = all killed)
Settings in all cases: 10 µM unless noted
SR leukemia = system: SR leukemia
RPMI-8226 leukemia = system: RPMI-8226 leukemia
OVCAR-8 ovarian = system: OVCAR-8 ovarian
OVCAR-5 ovarian = system: OVCAR-5 ovarian
OVCAR-4 ovarian = system: OVCAR-4 ovarian
SK-OV-3 ovarian = system: SK-OV-3 ovarian
IGROV1 ovarian = system: IGROV1 ovarian
OVCAR-3 ovarian = system: OVCAR-3 ovarian
HS 578T breast = system: HS 578T breast
NCI/ADR-RES ovarian = system: NCI/ADR-RES ovarian
T-47D breast = system: T-47D breast
BT-549 breast = system: BT-549 breast
MDA-MB-435 melanoma = system: MDA-MB-435 melanoma
SW-620 colon = system: SW-620 colon
MCF7 breast = system: MCF7 breast
HCT-116 colon = system: HCT-116 colon
HCC-2998 colon = system: HCC-2998 colon
KM12 colon = system: KM12 colon

Measured: growth

S=C(Cc1ccccc1)N1CCN(c2ccccc2Cl)CC1
inactive: SR leukemia 70.3% | RPMI-8226 leukemia 95.1% | OVCAR-8 ovarian 99.1% | OVCAR-5 ovarian 97.6% | OVCAR-4 ovarian 105% | SK-OV-3 ovarian 101% | IGROV1 ovarian 110% | OVCAR-3 ovarian 106% | HS 578T breast 97.3% | NCI/ADR-RES ovarian 96.7% | T-47D breast 94.4% | BT-549 breast 96.6% | MDA-MB-435 melanoma 104% | SW-620 colon 103% | MCF7 breast 110% | HCT-116 colon 88.2% | HCC-2998 colon 101% | KM12 colon 94.5%

CCN(CC)CCCC(C)Nc1ccnc2ccc(Oc3ccccc3)cc12 (stereo not drawn)
inactive: SR leukemia 14.6% | RPMI-8226 leukemia 76.7% | OVCAR-8 ovarian 76.7% | OVCAR-5 ovarian 88.6% | OVCAR-4 ovarian 66.6% | SK-OV-3 ovarian 114% | IGROV1 ovarian 77% | OVCAR-3 ovarian 76.8% | HS 578T breast 82% | NCI/ADR-RES ovarian 92.8% | T-47D breast 70.7% | BT-549 breast 67.3% | MDA-MB-435 melanoma 25.8% | SW-620 colon 81.3% | MCF7 breast 69% | HCT-116 colon 48.7% | HCC-2998 colon 84% | KM12 colon 86.3%

CS(=O)(=O)c1ccc(C(=O)N/N=C/c2cccc3ccccc23)cc1
inactive: SR leukemia 32.5% | RPMI-8226 leukemia 87.7% | OVCAR-8 ovarian 83.9% | OVCAR-5 ovarian 109% | OVCAR-4 ovarian 113% | SK-OV-3 ovarian 78.1% | IGROV1 ovarian 63.3% | OVCAR-3 ovarian 67.8% | HS 578T breast 85.1% | NCI/ADR-RES ovarian 73.5% | T-47D breast 85.3% | BT-549 breast 87.6% | MDA-MB-435 melanoma 17.1% | SW-620 colon 63.2% | MCF7 breast 44.9% | HCT-116 colon 61.8% | HCC-2998 colon 84.5% | KM12 colon 50.8%

O=C(C(=O)N1CCCC1)c1cn(CCCn2cc(C(=O)C(=O)N3CCCC3)c3cc(Br)ccc32)c2ccc(Br)cc12
active: OVCAR-4 ovarian 5.38% | HS 578T breast -9.76%
inactive: SR leukemia 65.9% | RPMI-8226 leukemia 76.8% | OVCAR-8 ovarian 59.6% | OVCAR-5 ovarian 94.7% | SK-OV-3 ovarian 90.4% | IGROV1 ovarian 67.9% | OVCAR-3 ovarian 60% | NCI/ADR-RES ovarian 51% | T-47D breast 70.8% | BT-549 breast 84.7% | MDA-MB-435 melanoma 74.3% | SW-620 colon 85.5% | MCF7 breast 61.6% | HCT-116 colon 58.6% | HCC-2998 colon 81.6% | KM12 colon 86.2%

COc1cccc(C2C(C#N)=C(N)Oc3cc4c(cc32)OCO4)c1 (stereo not drawn)
inactive: SR leukemia 17.8% | RPMI-8226 leukemia 23.8% | OVCAR-8 ovarian 24.9% | OVCAR-5 ovarian 31.1% | OVCAR-4 ovarian 40.5% | IGROV1 ovarian 21.6% | HS 578T breast 27.8% | T-47D breast 59.9% | BT-549 breast 24% | SW-620 colon 26.9% | MCF7 breast 13.2% | HCC-2998 colon 21.8%
active: SK-OV-3 ovarian 0.748% | OVCAR-3 ovarian -38.6% | NCI/ADR-RES ovarian 5.77% | MDA-MB-435 melanoma -12.3% | HCT-116 colon 5.12% | KM12 colon 0.487%

CCCCCCCCN(CCCCCCCC)C(=O)CCl
active: IGROV1 ovarian -18.2%
inactive: SR leukemia 83.1% | RPMI-8226 leukemia 106% | OVCAR-8 ovarian 89.4% | OVCAR-5 ovarian 120% | OVCAR-4 ovarian 97% | SK-OV-3 ovarian 109% | OVCAR-3 ovarian 108% | HS 578T breast 85.1% | NCI/ADR-RES ovarian 94.7% | T-47D breast 89.7% | BT-549 breast 98.5% | MDA-MB-435 melanoma 108% | SW-620 colon 104% | MCF7 breast 99.6% | HCT-116 colon 90.8% | HCC-2998 colon 103% | KM12 colon 112%

CC1CCN(CCCCCOc2ccc3oc4ccc(Cl)cc4c(=O)c3c2)CC1
inactive: SR leukemia 14.9% | RPMI-8226 leukemia 35.4% | OVCAR-8 ovarian 59.7% | OVCAR-5 ovarian 72.9% | OVCAR-4 ovarian 77.3% | SK-OV-3 ovarian 84.3% | IGROV1 ovarian 70.4% | OVCAR-3 ovarian 74.6% | HS 578T breast 86.5% | NCI/ADR-RES ovarian 71.6% | T-47D breast 63.4% | BT-549 breast 76.2% | MDA-MB-435 melanoma 21.4% | SW-620 colon 46.7% | MCF7 breast 59.8% | HCT-116 colon 23.9% | HCC-2998 colon 78.4% | KM12 colon 62.3%

CC1(C)CN(CCNc2nccc(-c3c(-c4cccc(O)c4)nc4sccn34)n2)S(=O)(=O)N1
inactive: SR leukemia 17.5% | RPMI-8226 leukemia 96.1% | OVCAR-8 ovarian 103% | OVCAR-5 ovarian 94.1% | OVCAR-4 ovarian 70.9% | SK-OV-3 ovarian 44.7% | IGROV1 ovarian 38.5% | OVCAR-3 ovarian 77.5% | HS 578T breast 71.6% | NCI/ADR-RES ovarian 111% | T-47D breast 75.6% | BT-549 breast 80.9% | MDA-MB-435 melanoma 19.9% | SW-620 colon 87.6% | MCF7 breast 70% | HCT-116 colon 28% | HCC-2998 colon 93.4% | KM12 colon 76.4%

CSC1=N/C(=C\c2cccc(OCc3ccc(Cl)cc3)c2)C(=O)N1
inactive: SR leukemia 80.9% | RPMI-8226 leukemia 67.7% | OVCAR-8 ovarian 86.1% | OVCAR-5 ovarian 106% | OVCAR-4 ovarian 56.9% | SK-OV-3 ovarian 98.5% | IGROV1 ovarian 86.7% | OVCAR-3 ovarian 84.2% | HS 578T breast 104% | NCI/ADR-RES ovarian 79% | T-47D breast 59.4% | BT-549 breast 88.1% | MDA-MB-435 melanoma 80.6% | SW-620 colon 88.1% | MCF7 breast 83% | HCT-116 colon 88.8% | HCC-2998 colon 93% | KM12 colon 79.8%

O=C(O)c1cc2cc(OCc3ccccc3)ccc2[nH]1
inactive: SR leukemia 104% | RPMI-8226 leukemia 94.3% | OVCAR-8 ovarian 87.9% | OVCAR-5 ovarian 109% | OVCAR-4 ovarian 97.5% | SK-OV-3 ovarian 94.7% | IGROV1 ovarian 110% | OVCAR-3 ovarian 102% | HS 578T breast 97.1% | NCI/ADR-RES ovarian 109% | T-47D breast 101% | BT-549 breast 84.9% | MDA-MB-435 melanoma 111% | SW-620 colon 102% | MCF7 breast 62.4% | HCT-116 colon 100% | HCC-2998 colon 104% | KM12 colon 96.8%

O=C(CCl)Nc1ccc2c(c1)C(=O)c1ccccc1C2=O
active: SR leukemia -10.3% | RPMI-8226 leukemia -59.1% | OVCAR-8 ovarian -27.3% | IGROV1 ovarian -15.6% | OVCAR-3 ovarian -87.1% | T-47D breast -71% | BT-549 breast -45.3% | SW-620 colon -78.6% | MCF7 breast -25% | HCT-116 colon -28.6%
inactive: OVCAR-5 ovarian 18.6% | OVCAR-4 ovarian 36.8% | SK-OV-3 ovarian 54.5% | HS 578T breast 51.8% | NCI/ADR-RES ovarian 14.2% | MDA-MB-435 melanoma 13.1% | HCC-2998 colon 69% | KM12 colon 54.9%

CCC(=O)NC1=C(Cl)C(=O)C(NC(=O)CC)=C(Cl)C1=O
inactive: OVCAR-8 ovarian 99.3% | OVCAR-5 ovarian 107% | SK-OV-3 ovarian 99.9% | IGROV1 ovarian 116% | HS 578T breast 135% | NCI/ADR-RES ovarian 101% | BT-549 breast 119% | MDA-MB-435 melanoma 136% | MCF7 breast 28.3% | HCC-2998 colon 103% | KM12 colon 109%
active: SR leukemia -55.1% | RPMI-8226 leukemia -34.3% | OVCAR-4 ovarian -98.5% | OVCAR-3 ovarian -94.5% | T-47D breast -54.4% | SW-620 colon -72.1% | HCT-116 colon -93.1%

COC(=O)[C@@H](Cc1c[nH]c2ccccc12)NC(=O)/C=C/c1ccccc1
active: SK-OV-3 ovarian 2.1% | OVCAR-3 ovarian -5.22% | HS 578T breast -13% | NCI/ADR-RES ovarian 4.17% | BT-549 breast -0.499% | MDA-MB-435 melanoma -84.3%
inactive: SR leukemia 18.4% | RPMI-8226 leukemia 14.3% | OVCAR-8 ovarian 25.2% | OVCAR-5 ovarian 36% | OVCAR-4 ovarian 63.1% | IGROV1 ovarian 29.1% | T-47D breast 32.2% | SW-620 colon 27.5% | MCF7 breast 19.6% | HCT-116 colon 16.8% | HCC-2998 colon 66% | KM12 colon 27.3%

CSc1ccc(/C=C2\C=C(CC(=O)NCc3ccc(C(=O)c4ccccc4)cc3)c3cc(F)ccc32)cc1
active: OVCAR-8 ovarian 1.81% | SK-OV-3 ovarian -34.4% | OVCAR-3 ovarian -60.1% | HS 578T breast 2.68% | NCI/ADR-RES ovarian -34.6% | MDA-MB-435 melanoma -47.8% | SW-620 colon 9.98% | MCF7 breast -2.9% | HCT-116 colon -28% | HCC-2998 colon -0.5% | KM12 colon -61.4%
inactive: SR leukemia 10.3% | RPMI-8226 leukemia 15.2% | OVCAR-5 ovarian 25.2% | OVCAR-4 ovarian 10.9% | IGROV1 ovarian 10.3% | T-47D breast 31.6% | BT-549 breast 25.7%

O=S1(=O)NCCCN1CCNc1nccc(-c2c(-c3cccc(O)c3)nc3sccn23)n1
inactive: SR leukemia 23.2% | RPMI-8226 leukemia 107% | OVCAR-8 ovarian 83% | OVCAR-5 ovarian 108% | OVCAR-4 ovarian 85.4% | SK-OV-3 ovarian 43.6% | IGROV1 ovarian 56.7% | OVCAR-3 ovarian 73.3% | HS 578T breast 70.4% | NCI/ADR-RES ovarian 116% | T-47D breast 78.3% | BT-549 breast 86% | MDA-MB-435 melanoma 24.6% | SW-620 colon 88% | MCF7 breast 91.8% | HCT-116 colon 31% | HCC-2998 colon 108% | KM12 colon 102%

O=C1OC(/C=C/c2ccccc2)=NC/1=C/c1ccccc1[N+](=O)[O-]
inactive: SR leukemia 90.8% | RPMI-8226 leukemia 91.9% | OVCAR-8 ovarian 96.8% | OVCAR-5 ovarian 99.1% | OVCAR-4 ovarian 94.2% | SK-OV-3 ovarian 101% | IGROV1 ovarian 79.6% | OVCAR-3 ovarian 98.4% | HS 578T breast 107% | NCI/ADR-RES ovarian 96.4% | T-47D breast 90.5% | BT-549 breast 89.8% | MDA-MB-435 melanoma 108% | SW-620 colon 103% | MCF7 breast 90.7% | HCT-116 colon 104% | HCC-2998 colon 104% | KM12 colon 102%
